Assay outcomes deposited in PubChem by National Center for Advancing Translational Sciences (NCATS).
Shown are actives, neighbours in structure and some others; about 12% of the full set was active somewhere.
Sfp PPTase inh: qHTS Assay for Inhibitors of Bacillus subtilis Sfp phosphopantetheinyl transferase (PPTase). Biochemical Sfp PPTase activity, qHTS. 310,000 compounds, 3.5% hits. AID 1490, 2009. Potency, µM, inactives show largest response in the series, negative = inhibition, usual class: inhibitors. 4'-phosphopantetheinyl transferase ffp (Bacillus subtilis), Q9F4F7;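 further: the enzyme is Sfp with the accession as filed and its product quenches rhodamine fluorescence; 0% = enzyme reaction without inhibitor and -100% = no enzyme wells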
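Step 1, compound plus 15 nM Sfp-PPTase, 15 min, room temperature. Step 2, add rhodamine-CoA (5 uM) and BHQ-2-YbbR (12.5 uM). Step 3, read 525/598 nm fluorescence at 0 and 30 min.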
L3MBTL1 block: qHTS Assay for the Inhibitors of L3MBTL1; 230,000 compounds, 0.66% hits; AlphaScreen L3MBTL1–H3K9me1 peptide binding; Lethal(3)malignant brain tumor-like protein 1 (Homo sapiens), Q9Y468; Potency, µM (highest dose often 57.1 µM), inactives show at the highest dose activity, negative = inhibition, most hits filed as inhibitors; further: on the % scale 0 is the no-effect control and ±100 the full control effect; nearly all actives have a fitted effect of over 60% in size
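Displacement of a biotinylated histone H3(1-15) peptide monomethylated at Lys9 (75 nM) from L3MBTL1 (50 nM) was measured by AlphaScreen after a 30 min room-temperature compound incubation; cefsulodin titration served as intraplate control.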
BAZ2B block: qHTS Assay for Inhibitors of BAZ2B | Bromodomain adjacent to zinc finger domain protein 2B (Homo sapiens), Q9UIF8 | AlphaScreen BAZ2B-H3K14Ac peptide displacement | 360,000 compounds, 4.4% hits | Potency, µM (doses to about 114 µM), inactives show at the highest dose activity change, negative = inhibition, hits mostly inhibitors; further: on the % scale 0 is the no-effect control and ±100 the full control effect; nearly all actives have a fitted effect of over 60% in size
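Inhibition is scored as reduced AlphaScreen emission. The BAZ2B/b-H3(5-23)K14Ac complex (50 nM each) in PBS pH 7.4, 0.01% Tween-20 meets compound (up to 110 uM) for 30 min at RT before bead addition.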
JMJD2A Tudor: qHTS Assay for Inhibitors of JMJD2A-Tudor Domain; AlphaScreen JMJD2A-Tudor / H3K4me3 peptide binding; Potency, µM (series often up to 114 µM), for the others: at the top dose activity change, negative = inhibition, actives largely listed as inhibitors; 390,000 compounds, 4.4% hits; further: on the % scale 0 is the no-effect control and ±100 the full control effect; nearly all actives have a fitted effect of over 50% in size
G9a block: qHTS Assay for Inhibitors of Histone Lysine Methyltransferase G9a. 350,000 compounds, 8.8% hits. AID 504332, 2011. Potency, µM (top dose mostly 102 µM), inactives show at the top dose activity, negative = inhibition, usual class: inhibitors. G9a H3K9 monomethylation, AlphaScreen, 2 h; further: on the % scale 0 is the no-effect control and ±100 the full control effect; nearly all actives have a fitted effect of over 75% in size
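G9a (20 nM) preincubated 15 min RT with compounds, then 500 nM biotinylated H3K9 peptide and 20 uM SAM added; 2 h RT reaction. Monomethyl-H3K9 product detected by AlphaScreen with anti-H3K9me1 antibody, streptavidin donor and anti-rabbit IgG acceptor beads.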
HP1b chromo inh: HTS for Inhibitors of HP1-beta Chromodomain Interactions with Methylated Histone Tails; AlphaScreen HP1-beta / biotin-H3K9me3 peptide binding; Chromobox protein homolog 1 (Homo sapiens), P83916; 390,000 compounds, 0.56% hits; Potency, µM (doses to about 114 µM), without a hit: at the highest dose activity change, negative = inhibition, usual class: inhibitors; further: nearly all actives have a fitted effect of over 70% in size
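Compound inhibition of the preformed complex between 50 nM HP1-beta and 50 nM biotinylated H3K9me3 peptide was read by AlphaScreen. Buffer was PBS pH 7.4 with 0.01% Tween-20. Incubations ran 30 min at room temperature, with 10 ug/mL donor/acceptor beads.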
* = called active by the depositor; ? = inconclusive; . = not tested or not shown; [ ] = remark or other dose. The call rests on the fitted dose curve; in most records, active means well fitted curve in the direction sought with a large enough effect; inconclusive means small, poorly fitted or top-dose-only effect, or another doubt; inactive means no such curve, though single readings can be large; an effect the other way counts as inactive or inconclusive. Potency means the concentration at half of the fitted maximal effect.

SMILES	Sfp PPTase inh	L3MBTL1 block	BAZ2B block	JMJD2A Tudor	G9a block	HP1b chromo inh
Cc1ccccc1N=CC1=C(O)c2ccccc2C1=O	-1%	-17%	-37%	-35%	45µM*	-18%
COc1ccc(/C=C/C(=O)c2ccccc2)cc1COc1ccc(F)cc1	?	0%	-3%[57.1 µM]	-5%	41%	51%
COc1ccc2nc3cccc(OC)c3nc2c1	-85%	.	?	-9%	22µM*	34%
Cc1cc(S(=O)(=O)N2CCCC2)ccc1OCC(=O)NCc1ccccn1	10%	.	-2%	2%	11%	18%
c1ccc(OCc2ccc(CCCN3CCOCC3)cc2)cc1	0%	.	-5%	-19%	12%[12.7 µM]	6%
NC(N)=NCCC[C@H](NC(=O)[C@H](Cc1ccccc1)NC(=O)[C@@H]1CCCN1C(=O)[C@H](CO)NC(=O)[C@H](Cc1ccccc1)NC(=O)CNC(=O)[C@@H]1CCCN1C(=O)[C@@H]1CCCN1C(=O)[C@@H](N)CCCN=C(N)N)C(=O)O	5%	.	.	.	.	.
Cc1cccc(-c2ocnc2C(=O)Nc2ccccc2NC(=O)c2ccccn2)c1	45µM*	.	-11%	-31%	-3%	15%
Cc1ccc(C(=O)/C=C/c2ccc3c(c2)OCCO3)c(O)c1	-27%	-8%	?	32µM*	40µM*	?
O=C(CSc1n[nH]c(-c2ccccn2)n1)Nc1cccc(Cl)c1	14%	.	5µM*	6.3µM*	?	47%
Cc1ccc(NS(=O)(=O)c2ccc3[nH]c(=O)[nH]c3c2)cc1C	.	.	.	-14%	.	.
Cc1ccccc1NC(=O)Cn1cc(S(=O)(=O)N2CCCC2)c(S(=O)(=O)N2CCCC2)c1	.	.	4%[57.1 µM]	-5%	-9%[59 µM]	24%
CCCc1cc(-n2ccnc2)n2c(nc3ccccc32)c1C#N	9%	-4%	-5%	8%	40µM*	37%
COc1ccc(-c2ccc(OC)c([C@H]3[C@H]4C=CC[C@@H](C)[C@@H]4C(=O)N3Cc3ccccc3)c2)cc1OC	-26%	.	-33%	40µM*	-16%[59 µM]	-18%
COCC(=O)N1CCC2(CCN(Cc3ccccc3)CC2)CC1	15%	.	.	.	6%[12.7 µM]	.
O=C(O)C1Nc2c(C(F)(F)F)ccc(Cl)c2C2C=CCC12 (stereo not drawn)	?	.	?	-26%	10µM*	-4%
O=C(COc1cccc2ccccc12)NNC(=O)c1cnccn1	8%	15%	7%	-2%	-13%	40%
COc1ccc(OC)c(NC(=O)Nc2nnc(N3CCC(C)CC3)s2)c1	-22%	-10%	?	?	50µM*	6%
Cc1cc2c(s1)c1cnn(Cc3ccc(C)c(F)c3)c(=O)c1n2C	.	.	.	-32%	.	.
COc1cccc(NC(=O)C2CCN(S(=O)(=O)c3cccc4nonc34)CC2)c1	.	.	-1%	3%	-3%[59 µM]	7%
COc1ccc(Br)cc1/C=N/Nc1cccc(C(=O)O)c1	7%	-10%	-27%	-26%	10µM*	5%
CCCCC[C@H](O)/C=C/[C@H]1OC(=O)C[C@H](O)[C@@H]1C/C=C\CCCC(=O)O	-15%	.	.	.	.	.
Cc1ccc(C)c(NC(=O)CSc2nc(-c3ccccc3)c(C#N)c(=O)[nH]2)c1	.	.	7%	-4%	5%[59 µM]	28%
C=CCN1CCc2c(cc(O)c(O)c2Cl)C(c2cccc(C)c2)C1 (stereo not drawn)	-24%	.	.	.	.	.
COc1cc(/C=C2\C(=N)N3N=C(S(C)(=O)=O)SC3=NC2=O)ccc1OCCOc1ccccc1C	?	.	56µM*	?	25µM*	?
O=C(NCc1ccccc1Cl)c1cnc2n(c1=O)CCS2	?	.	-14%	-11%	56µM*	38%
